NPYLR7 ag: agonists of mosquito NPYLR7 receptor, primary screen, cell-based, Aedes aegypti, calcium fluorescence, mosquito biting behavior | 270,000 tested, 0.15% active | activation, % at 10 µM | Aedes aegypti neuropeptide Y-like receptor 7 (NPYLR7) | HEK293T NPYLR7/Galpha15, GCaMP6s calcium fluorescence; in the data active means activation above about 40%
mcGAS inh: cyclic GMP-AMP synthase inhibitors, mouse, primary biochemical chemiluminescence. Q8C6L5. 160,000 tested, 0.15% active. inhibition, % at 12.5 µM. AID 1259399, 2018. recombinant cGAS, Kinase-Glo ATP depletion luminescence
Target sequence (Q8C6L5 whole entry, looked up): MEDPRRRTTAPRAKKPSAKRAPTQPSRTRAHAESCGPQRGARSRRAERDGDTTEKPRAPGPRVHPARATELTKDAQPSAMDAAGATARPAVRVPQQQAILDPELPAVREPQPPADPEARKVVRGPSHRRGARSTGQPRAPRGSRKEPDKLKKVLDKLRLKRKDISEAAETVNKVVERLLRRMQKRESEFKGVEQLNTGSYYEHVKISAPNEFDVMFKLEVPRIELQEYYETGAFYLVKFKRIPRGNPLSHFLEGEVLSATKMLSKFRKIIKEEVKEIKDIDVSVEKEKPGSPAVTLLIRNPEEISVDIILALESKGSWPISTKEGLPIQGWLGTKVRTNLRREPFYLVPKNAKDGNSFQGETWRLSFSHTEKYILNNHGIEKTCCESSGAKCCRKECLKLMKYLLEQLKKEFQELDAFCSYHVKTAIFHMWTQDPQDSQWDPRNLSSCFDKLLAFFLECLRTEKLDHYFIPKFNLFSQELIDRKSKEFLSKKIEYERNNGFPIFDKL
hcGAS lum: Primary biochemical luminescence assay for human cyclic GMP-AMP synthase inhibitors; Q8N884; recombinant h-cGAS, ATP depletion, Kinase-Glo luminescence; inhibition, % at 12.5 µM; 290,000 tested, 0.081% active
Large screens that a line does not name were inactive; ! = repeats disagree. Shown are actives, neighbours in structure and some others; about 0.3% of the full set was active somewhere. Unless noted, no stated cut-off is given here; in the data, active means inhibition above about 40%; inactive means the rest.

O=C(CSc1nc(=O)n(CCCO)c2c1CCCC2)Nc1cccc([N+](=O)[O-])c1	mcGAS inh 46.6
CCC(=O)Nc1sc2c(c1-c1nc3ccccc3s1)CCN(C(C)C)C2	mcGAS inh 97, hcGAS lum 80
Cc1ccccc1/C=C1\Oc2c(ccc3c2CN(C2CCS(=O)(=O)C2)CO3)C1=O (stereo unspecified)	none
Cc1noc(-c2ccc(OC(F)(F)F)cc2)c1C(=O)NCc1ccc(F)c(F)c1	none
CN(c1ccccc1)S(=O)(=O)c1cccc(NC(=O)CCl)c1	mcGAS inh 55
CCc1cccc2c(C(CC(=O)NCCCN3CCOCC3)c3cccc(C(F)(F)F)c3)c[nH]c12 (stereo unspecified)	none (no result: NPYLR7 ag)
COc1ccc(CCNC(=O)c2ccc(-c3cc(-c4cccc(C(F)(F)F)c4)n[nH]3)cc2)cc1	none
Nc1cc(-c2ccc(Cl)cc2)nn1-c1ccc(C(=O)N2CCC(O)(Cc3ccccc3)CC2)cc1	none
CC(=O)Nc1sc2c(c1-c1nc3ccccc3s1)CCN(C(C)C)C2	mcGAS inh 104, hcGAS lum 78
C=CCN1C(=O)C(Cc2ccc(OC)cc2)S/C1=N/N=C\c1cccs1 (stereo unspecified)	NPYLR7 ag 88
O=C(CNC(=O)c1ccc(F)c(F)c1)Nc1ccnc2ccnn12	none (no result: mcGAS inh)
COc1cccc(CC2CN(C(=O)Nc3cccs3)CCO2)c1 (stereo unspecified)	none (no result: mcGAS inh)
COC(=O)c1sc(N)c(C(=O)OC)c1Cn1cc(C(F)(F)F)cc(Cl)c1=O	hcGAS lum 54
CCOc1ccc(-c2n[nH]c(C(=O)N/N=C\c3ccccn3)c2C)cc1	none
COC(=O)c1cnc(/C=C/c2cc(C)c(O)c(C)c2)s1	NPYLR7 ag 46 (no result: mcGAS inh)
CCOc1ncccc1C(=O)N1CCOC(COCc2ccccc2F)C1 (stereo unspecified)	none
CCOC(=O)c1ccc(N=c2oc3cc(O)ccc3cc2-c2nc3ccccc3[nH]2)cc1	NPYLR7 ag 120
CN(CCn1ccc2ccccc21)C(=O)c1cn(-c2ccccc2)nn1	none (no result: mcGAS inh)
Oc1cccc(-c2nccn2C2CCCC2)c1	none (no result: mcGAS inh)
CCCC(=O)Nc1c(-c2ccc(C)cc2)nc2ccc(C)cn12	none
CCN1C(=O)/C(=C/c2ccc(N(C)C)cc2)SC1=S	none
O=C(O)CN1C(=O)/C(=C\c2ccc(O)cc2)SC1=S	NPYLR7 ag 59 (no result: mcGAS inh)
COCCN1CC(CO)C2(CCN(C(=O)C3CC=CC3)CC2)C1 (stereo unspecified)	hcGAS lum 45 (no result: NPYLR7 ag)
Cc1ccc(C=C(C#N)S(=O)(=O)c2ccc(Br)cc2)o1	none (no result: mcGAS inh)
O=C(NC1CC1)C1CNCCN1C(=O)c1cnn2c1CCCC2 (stereo unspecified)	none
O=C(OCc1cc2c(cc1Br)OCO2)c1cnccn1	hcGAS lum 69
CN(C)c1nc2c(c(N(C)C)n1)CCN(C(=O)CCCc1cn[nH]c1)C2	none (no result: mcGAS inh)
O=C1CSC(=S)N1N=Cc1cc(Br)c(O)c(Br)c1	NPYLR7 ag 67.3, mcGAS inh 59.5, hcGAS lum 43.0
CCCCN1CCC(CCC(=O)c2cc(Cl)c(N)cc2OC)CC1	none (no result: mcGAS inh)
Cc1ccccc1Cn1ccnc1CN(C(=O)c1ccc(Cl)cc1)C1CCCCC1	none
COc1ccc(Nc2nnc(-c3cc4c(ccc5ccccc54)oc3=O)s2)c(OC)c1	none
Cc1sc2ncnc(N/N=C\c3ccccc3O)c2c1C	none (no result: mcGAS inh)
O=c1cc(-c2ccccc2)oc2c(O)c(O)ccc12	hcGAS lum 71.5 (no result: mcGAS inh)
Cc1nc(N)c(C#N)c(-c2cccs2)c1C	none (no result: mcGAS inh)
CN1CCN(c2ccc(Br)cc2NC(=O)c2ccco2)CC1	none (no result: mcGAS inh)
COc1ccc(Cl)cc1Nc1nnc(-c2cc3c(ccc4ccccc43)oc2=O)s1	NPYLR7 ag 59
CCCCCCCCCCCCNC(=O)c1c(O)c2ccccc2[nH]c1=O	hcGAS lum 45
O=C1C(=Cc2c(NCCCn3ccnc3)nc3ccccn3c2=O)SC(=S)N1Cc1ccco1	none
CC(Oc1cccc(-c2ccnc3[nH]ccc23)c1)C(N)=O (stereo unspecified)	none (no result: mcGAS inh)
COc1cc(-c2nc3ccccn3c2NC2CCCCC2)ccc1OC(=O)C12CC3CC(CC(C3)C1)C2	none
O=C1NC(=S)N(S(=O)(=O)c2c(Cl)cccc2Cl)C1Cc1ccccc1 (stereo unspecified)	none
C[n+]1ccc(C=CC(=O)c2ccc3cccc4c3c2CC4)cc1	mcGAS inh 61.1
NC(=O)c1ccccc1NC(=O)CN1CCN(CCc2ccccc2)CC1	none (no result: mcGAS inh)
Cc1cccc(CN2CCN(c3cccc(Cl)c3)C(=O)C2C)c1 (stereo unspecified)	none
O=C1/C(=C/c2csnn2)COc2c1ccc(Cl)c2Cl	none (no result: mcGAS inh)
CCCCNC(=O)Cn1nc(C(F)(F)F)c(Cl)c1C	none
COc1cc(NC(=O)c2ccco2)c(OC)cc1Cl	none (no result: mcGAS inh)
O=C(O)c1cc(Br)c2ccccc2c1O	mcGAS inh 67.9
O=C(CN1C(=O)SC(=Cc2ccc(N3CCCCCC3)o2)C1=O)N1CCCCCC1	NPYLR7 ag 45 (no result: mcGAS inh)
CNC(=O)CN1CCC(NC(=O)CCC(=O)c2cc(C)ccc2C)CC1	none (no result: mcGAS inh)
CCOC(=O)CN1C(=O)SC(=Cc2ccc(Br)o2)C1=O	none
CCN1C(=O)/C(=C2\SC(=S)NC2=O)c2ccccc21	none
Cc1cc2ncn(CC3CCN(Cc4ccccn4)CC3)c2cc1C	none (no result: mcGAS inh)
Cc1cccc(-c2cc(N)n(-c3ccc(C(=O)NCCCc4ccccc4)cc3)n2)c1	none
O=C(CNCc1ccco1)N1CC(=O)N(c2cccc(Cl)c2)C1	none (no result: mcGAS inh)
NC(=O)c1cc(-c2ccccc2)sc1NC(=O)CCl	mcGAS inh 81
CC1CCCN(Cc2ccc(C(=O)Nc3ncnn3C(C)C)cc2)C1 (stereo unspecified)	none
O=c1cc(Cc2ccccc2)nc2c(-c3ccccc3)c(C(F)(F)F)[nH]n12	hcGAS lum 68 (no result: mcGAS inh)
COc1cc([N+](=O)[O-])cc(/C=C2/SC(=S)N(CC(=O)O)C2=O)c1O	none
O=C(O)c1cc(O)c2c(O)c3c(O[C@H]4O[C@H](CO)[C@@H](O)[C@H](O)[C@H]4O)cccc3c(-c3c4cc(C(=O)O)cc(O)c4c(O)c4c(O[C@H]5O[C@H](CO)[C@@H](O)[C@H](O)[C@H]5O)cccc34)c2c1	hcGAS lum 42! (no result: mcGAS inh)
Cc1cc2nc3c(=O)[nH]c(=O)nc-3n(C)c2cc1C=O	none (no result: mcGAS inh)
S=c1oc(-c2sc3ccccc3c2Cl)nn1CN1CCOCC1	hcGAS lum 43
COC(=O)c1c(C)c(C(=O)CN(CC2CCCO2)C(=O)Nc2ccccc2C(F)(F)F)c(C)n1C (stereo unspecified)	none (no result: NPYLR7 ag)
CN1C(=CP(=O)(N(C)C)N(C)C)C(C)(C)c2ccccc21	none (no result: mcGAS inh)
Oc1ccccc1C(Nc1ccccn1)c1ccc2cccnc2c1O (stereo unspecified)	none (no result: mcGAS inh)
O=C1/C(=C/c2ccco2)Oc2c1ccc(O)c2CN1CCN(CCO)CC1	none
O=C(O)C=C1C(=O)Nc2ccccc21	none
O=S(=O)(Nc1ccc(S(=O)(=O)C2CCCC2)cc1)c1ccccc1C(F)(F)F	none (no result: mcGAS inh)

Source: PubChem
